Rows were chosen to be rich in hits. Some 19% of all compounds tested hit in one or more screens of this group.
TGFb inhibitor: qHTS for Inhibitors of TGF-b; HepG2 CAGA-GFP TGF-b/SMAD3 reporter, GFP fluorescence, 18 h; TGF-beta stimulated, 500 pg/mL final; Potency, µM (titrated, usually from 46.1 µM), for the others: at the top dose activity, negative = inhibition, most hits filed as inhibitors; 410,000 tested, 1.2% active; AID 588855, 2011; further: potency means the concentration at half of the fitted maximal effect; on the % scale 0 is the no-effect control and ±100 the full control effect; nearly all actives have a fitted effect of over 65% in size
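GFP signal (ex488/em500-530) from TGF-beta-stimulated HEPG2 CAGA-GFP cells, 500 pg/mL final, 18 h at 37 degrees C in DMEM plus 1% FBS, normalized to unstimulated and DMSO-stimulated controls.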
IL1B secr inh: qHTS for Inhibitors of Inflammasome Signaling: IL-1-beta AlphaLISA Primary Screen; 360,000 tested, 4.7% active; THP-1 LPS/ATP IL-1B secretion, AlphaLISA, 16 h; active compounds read low; activity change, % at 57.5 µM; in the data active means activity change below about -50%; inconclusive means mostly about -30% to -49%; further: on the % scale 0 is the no-effect control and ±100 the full control effect
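Secreted IL-1B measured by AlphaLISA bead assay after 16 h compound exposure of THP-1 cells; compounds (final up to 57.5 uM) added 1 h before LPS (250 ng/mL) and ATP (1.25 mM) stimulation; lower signal means less secretion.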
HepG2 tox: qHTS for Inhibitors of TGF-b: Cytotox Counterscreen | HepG2 CAGA-GFP viability, ATP luminescence, 18 h | Potency, µM (titrated, usually from 46.1 µM), for the others: at the top dose activity change, negative = cytotoxicity, usual class: cytotoxic | 410,000 tested, 0.76% active; further: potency means the concentration at half of the fitted maximal effect
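CellTiter-Glo luminescence gave cytotoxicity after 18 hours at 37 degrees C. The cells were HepG2 CAGA-GFP in 1% FBS DMEM, stimulated with 500 pg/mL TGF-beta after compound addition. %Activity was normalised to no-cell wells (complete cell-killing) and DMSO (no toxicity), and curves were fitted and classified.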
DT40 TDP1 CPT: qHTS for Inhibitors of human tyrosyl-DNA phosphodiesterase 1 (TDP1): qHTS in cells in presence of CPT. AID 686979, 2013. 420,000 tested, 12% active. Potency, µM (series often up to 46.2 µM), inactives show at the top dose activity change, negative = growth inhibition, usual class: inhibitors. chicken DT40 Tdp1-/-;hTDP1 cells + 20 nM CPT, ATP luminescence, 48 h; further: potency means the concentration at half of the fitted maximal effect; on the % scale 0 is the no-effect control and ±100 the full control effect; nearly all actives have a fitted effect of over 55% in size
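Cell growth measured by CellTiter-Glo luminescence after a minimum 48 h, 37 C compound exposure with 20 nM CPT in Tdp1-knockout DT40 cells stably expressing hTDP1, seeded 400/well; qHTS titration format.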
TDP1 cell noCPT: qHTS for Inhibitors of human tyrosyl-DNA phosphodiesterase 1 (TDP1): qHTS in cells in absence of CPT | AID 686978, 2013 | Potency, µM (highest dose often 46.2 µM), inactives show at the top dose activity change, negative = growth inhibition, most hits filed as inhibitors | 420,000 tested, 15% active | DT40 Tdp1-/- hTDP1 cells, no CPT, ATP luminescence, 48 h; further: potency means the concentration at half of the fitted maximal effect; on the % scale 0 is the no-effect control and ±100 the full control effect; nearly all actives have a fitted effect of over 55% in size
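Camptothecin absent (DMSO only). Human TDP1-complemented DT40 knockout cells, 400 cells/well, 37 °C for minimum 48 hr; ATP measured via CellTiter-Glo, 30 min dark incubation, luminescence.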
TDP1 block: qHTS Assay for Inhibitors of Tyrosyl-DNA Phosphodiesterase (TDP1) | Tyrosyl-DNA phosphodiesterase 1 (Homo sapiens), Q9NUW8 | recombinant TDP1, AlphaScreen DNA substrate cleavage | Potency, µM (series often up to 130 µM), without a hit: at the top dose activity change, negative = inhibition, most hits filed as inhibitors | 350,000 tested, 0.28% active | AID 485290, 2010; further: potency means the concentration at half of the fitted maximal effect; on the % scale 0 is the no-effect control and ±100 the full control effect; nearly all actives have a fitted effect of over 40% in size
Target sequence (Q9NUW8 whole entry, looked up): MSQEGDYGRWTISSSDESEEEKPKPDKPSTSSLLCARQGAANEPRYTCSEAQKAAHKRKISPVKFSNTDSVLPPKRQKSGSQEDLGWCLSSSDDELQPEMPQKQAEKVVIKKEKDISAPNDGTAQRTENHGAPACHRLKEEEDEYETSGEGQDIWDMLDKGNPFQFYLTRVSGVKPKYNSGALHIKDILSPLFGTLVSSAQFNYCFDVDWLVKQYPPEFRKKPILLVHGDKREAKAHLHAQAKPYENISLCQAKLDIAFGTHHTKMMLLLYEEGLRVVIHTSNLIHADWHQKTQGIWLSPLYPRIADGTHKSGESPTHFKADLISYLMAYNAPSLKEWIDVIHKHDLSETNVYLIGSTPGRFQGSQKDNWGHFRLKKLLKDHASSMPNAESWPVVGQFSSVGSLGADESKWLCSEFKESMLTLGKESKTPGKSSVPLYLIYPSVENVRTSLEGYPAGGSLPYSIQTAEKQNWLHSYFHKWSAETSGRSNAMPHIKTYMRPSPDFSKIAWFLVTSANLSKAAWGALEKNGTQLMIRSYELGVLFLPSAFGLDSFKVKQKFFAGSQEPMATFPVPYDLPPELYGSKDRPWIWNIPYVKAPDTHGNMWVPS
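Recombinant E. coli-expressed Tdp1 (1 nM) preincubated with compound 15 min at RT, then 5'-biotin/3'-phosphotyrosine-FITC DNA substrate (15 nM) added for 5 min. AlphaScreen beads (10 ug/ml) added, 10 min RT; tyrosine-FITC cleavage read as signal loss.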
* marks the source's active call; other numbers are inactive results; ? = inconclusive; . = no result shown; [ ] = dose if it differs, or a comment. Unless noted, the call rests on the fitted dose curve; in most records, active means well fitted curve in the direction sought with a large enough effect; inconclusive means small, poorly fitted or top-dose-only effect, or another doubt; inactive means no such curve, though single readings can be large; an effect the other way counts as inactive or inconclusive.

SMILES	TGFb inhibitor	IL1B secr inh	HepG2 tox	DT40 TDP1 CPT	TDP1 cell noCPT	TDP1 block
CC(=O)c1ccc(NC(=O)c2nc(-c3ccccc3)n(-c3ccccc3Cl)n2)cc1	1%	.	-32%	26µM*	18µM*	3%
COc1ccc(-c2nc3cnc(OC)nc3n(-c3ccc(OC)cc3)c2=O)cc1	.	.	.	1.3µM*	0.92µM*	.
O=Cc1cc(-c2ccccc2)[nH]c1-c1ccccc1	-3%	-18	7%	22%	14%	.
CCCCn1nnnc1C(CCc1ccccc1)N1CCN(C/C=C/c2ccccc2)CC1 (stereo not given)	?	?	-44%	?	23µM*	.
c1ccc(N2CCN(c3ncnc4[nH]ncc34)CC2)cc1	-10%	.	4%	?	?	5%
COCC1C2CC[C@H]3C(OCc4ccc(F)cc4C(F)(F)F)OC[C@]4(C)[C@H]3C2=C(CN4C(=O)OC(C)(C)C)[C@H](C)C1COC (stereo not given in full)	.	.	.	.	.	9%
CCN(CC)c1ccc(-c2nn3c(-c4cccnc4)nnc3s2)cc1	0%	-6	-2%	18µM*	21µM*	2%
COc1cccc(/C=N/NC(=O)CN2CC(c3ccccc3)CC2=O)c1O (stereo not given)	-15%	92	-17%	?	18µM*	8%
Cc1ccccc1NC(=O)c1cc(-c2ccco2)nc2ccccc12	1%	.	-32%	-5%	?	.
Cc1ccc(S(=O)(=O)N2CCN(C(=S)NCc3ccc4c(c3)OCO4)CC2)cc1	?	-21	-15%	?	?	2%
COC(=O)CCc1c(COC(C)=O)[nH]c(C(=O)OCc2ccccc2)c1C	-12%	14	-11%	-17%	15%	.
N#C/C=C(/N)N1CCN(c2ccc(Cl)c(Cl)c2)CC1	-10%	?	-13%	?	16µM*	3%
NC(=O)c1ccccc1OCC(=O)N1CCC(Cc2ccccc2)CC1	?	-23	-28%	7.3µM*	9.2µM*	2%
Cc1ccccc1NC(=O)c1ccc2nc(N3CCOCC3)sc2c1	2%	-26	0%	18µM*	15µM*	.
O=C(CN1C(=O)COc2ccc(S(=O)(=O)N3CCCC3)cc21)NCCc1ccc(Cl)cc1	?	.	-1%	?	23µM*	5%
CCc1ccccc1NS(=O)(=O)c1ccc(NC(=O)N2CCCC2)cc1	-1%	.	4%	-20%	?	7%
CCOc1ccccc1NC(=O)Nc1ccc2nc(N3CCN(C)CC3)cc(C)c2c1	?	.	7.9µM*	?	23µM*	5%
O=C(N/N=C/c1cc(Br)c(Br)o1)c1cc2ccccc2o1	-16%	?	-38%	?	?	50µM*
Cc1nc(N)nc(N)c1Oc1ccc(Cl)cc1	5%	19	-11%	9.2µM*	?	.
O=C1NC(Cc2ccc(O)cc2)c2nc3ccc(F)cc3c(=O)n2-c2cc3ccccc3cc21 (stereo not given)	?	-18	-28%	?	26µM*	.
COCCNc1nc(-c2ccccc2CN(C)C)nc2ccccc12	.	.	.	?	12µM*	-6%[56.1 µM]
COc1cccc(-c2ncc3ccccc3c2COC(=O)N(C)C)c1	-18%	-5	-38%	18µM*	18µM*	1%
Cc1ccc(C(=O)N2CCCC(N(C)Cc3ccccc3)C2)s1 (stereo not given)	-13%	0	1%	-8%	-8%	1%
CCOC(=O)c1ccc(N2C(=O)CC(SCC(=O)Nc3ccc(S(N)(=O)=O)cc3)C2=O)cc1 (stereo not given)	-6%	2	-14%	23µM*	?	5%
COc1cc(NC(=O)c2cc(Cl)ccc2Cl)ccc1NC(=O)c1cc2ccccc2o1	-21%	.	-28%	5.8µM*	4.6µM*	3%[12.3 µM]
SMILES	TGFb inhibitor	IL1B secr inh	HepG2 tox	DT40 TDP1 CPT	TDP1 cell noCPT	TDP1 block
COc1ccc(N=C2S/C(=C\c3ccco3)C(=O)N2CC(C)C)cc1	-3%	-10	-17%	0%	-7%	4%
N/C(=N\OC(=O)COc1ccccc1Cl)c1ccccn1	3%	-14	0%	7%	1%	1%
CCCn1c(=O)c2ccccc2n2c(SCC(=O)NCc3cccs3)nnc12	2%	-3	-21%	?	15µM*	4%
O=C(CSc1nc2[nH]ncc2c(=O)[nH]1)N1CCCCC1	2%	6	6%	1%	-8%	3%
COc1cccc(C(=O)N2CCCC(c3nc(SCCN4CCOCC4)ncc3C)C2)c1 (stereo not given)	.	.	.	?	16µM*	.
CSc1ncccc1C(=O)OCC(=O)N(CC(C)C)c1c(N)n(Cc2ccccc2)c(=O)[nH]c1=O	0%	-18	-1%	16%	5%	2%
CCOc1ccc2oc(=O)cc(CN3CCN(c4ccc(OC)cc4)CC3)c2c1	-22%	.	-44%	?	21µM*	5%
CCn1c(SCC(=O)N(Cc2ccccc2)C2CCS(=O)(=O)C2)nc2ccccc2c1=O (stereo not given)	2%	-2	2%	-3%	-25%	7%
Cc1ccc(-c2csc(C(C)(O)c3ccc(F)c(F)c3)n2)cc1C (stereo not given)	?	5	-58%	?	-26%	.
CC(C)(C)OC(=O)NCc1nnc(-c2nc3ccccc3[nH]2)o1	.	.	.	.	.	-5%
Cc1cc(C)cc(-c2nc(-c3ccncc3)no2)c1	-3%	1	-8%	?	?	4%
CS(=O)(=O)N1CCc2cc(C(=O)N3CCN(c4ccc(F)cc4)CC3)ccc21	-20%	-12	-10%	?	21µM*	3%
CCOc1cc(N2CCOCC2)c(OCC)cc1NC(C)C(=O)N1CCC(C)CC1 (stereo not given)	?	-4	-5%	?	26µM*	5%
COc1ccc(C(C)(NC(C)=O)c2nc(-c3cccnc3)cs2)cc1 (stereo not given)	15%	25	0%	?	-11%	.
O=C(c1cccs1)c1cn(CCOc2ccccc2F)c2ccccc12	-18%	.	6%	?	18µM*	5%
